Records with an inconclusive call do not appear. Unmarked numbers belong to inactive results. The list shows a part of the results. The source made the active and inactive calls. The call rests on the fitted dose curve; in most records, active means well fitted curve in the direction sought with a large enough effect; inconclusive means small, poorly fitted or top-dose-only effect, or another doubt; inactive means no such curve, though single readings can be large; an effect the other way counts as inactive or inconclusive.

In test [1] the target is Rap guanine nucleotide exchange factor 3 (Homo sapiens) (UniProt O95398). In words: Confirmatory qHTS for agonist of cAMP-regulated guanine nucleotide exchange factor 3 (EPAC1) (AID 1645881). Further: nearly all actives have a fitted effect of over 75% in size. Further: potency means the concentration at half of the fitted maximal effect.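 On activation: EPAC1 catalysed release of BODIPY-GDP from Rap1B seen as fluorescence loss; 100% = effect of cAMP agonist control.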 For orientation: In qHTS, concentration-response curves come from the screen itself.
In test [2] the target is Rap guanine nucleotide exchange factor 4 (Homo sapiens) (UniProt Q8WZA2). In words: Confirmatory qHTS for agonist of cAMP-regulated guanine nucleotide exchange factor 4 (EPAC2) (AID 1645884).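 Further: nucleotide exchange releases bodipy-GDP from Rap1 and this lowers its fluorescence; nearly all actives have a fitted effect of over 65% in size.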 Further: potency means the concentration at half of the fitted maximal effect. On activation: on the % scale 0 is the no-effect control and ±100 the full control effect.
Test [3] concerns the target Rap guanine nucleotide exchange factor 3 (Homo sapiens) (UniProt O95398). In words: Counterscreen qHTS for antagonist of cAMP-regulated guanine nucleotide exchange factor 3 (EPAC1) (AID 1645888).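 Further: fluorescence loss as bound BODIPY-GDP is released from Rap1B; % of control where 0% means no effect.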 In outline: (§1)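 Rap1B–BODIPY-GDP (250 nM) with 50 uM GDP; compounds pin-transferred to 9.74 nM–152 uM final (activator) or from 7.32 nM upwards (inhibitor). Fluorescence Ex/Em 480/540 nm read at 5 and 30 min, then after adding cAMP or buffer, at room temperature.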

Test [4] has the same target. In words: Counterscreen qHTS for agonist of cAMP-regulated guanine nucleotide exchange factor 3 (EPAC1) (AID 1645889). Further: nearly all actives have a fitted effect of over 40% in size. Further: potency means the concentration at half of the fitted maximal effect. On activation: % of control where 0% means no effect. The method in brief:
as §1

Test [5] in a line: qHTS Assay for Inhibitors of Fructose-1,6-bisphosphate Aldolase from Giardia Lamblia: Giardia lamblia growth inhibition (AID 2785). Further: on the % scale 0 is the no-effect control and ±100 the full control effect; nearly all actives have a fitted effect of over 70% in size. The method in brief:
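G. lamblia WB trophozoites (100 cells/well) were grown with compound at 37C for 48 h in modified TYI-S-33 medium, pH 7.0. Growth was measured by ATPlite luminescence after 20 min at room temperature.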

Test [6] in a line: qHTS Assay for Inhibitors of Fructose-1,6-bisphosphate Aldolase from Giardia Lamblia: Mammalian cellular toxicity (AID 2786).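 Further: compound exposure lasted 48 h before reading; on the % scale 0 is the no-effect control and ±100 the full control effect; nearly all actives have a fitted effect of over 60% in size.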 In outline: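 CHO cells seeded at 250 cells/well with pin-tool-added compound, incubated 48 h at 37 °C, 5% CO2. Viability read as ATP content by ATPlite luminescence after 20 min.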
Test [7] deals with Tyrosyl-DNA phosphodiesterase 1 (Homo sapiens) (UniProt Q9NUW8). In words: Confirmation Assay for Inhibitors of Tyrosyl-DNA Phosphodiesterase (TDP1) (AID 489007). Further: potency means the concentration at half of the fitted maximal effect; nearly all actives have a fitted effect of over 40% in size. Particulars: recombinant human TDP1 enzymatic activity, dose-response. The method in brief: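 Loss of AlphaScreen signal reports Tdp1 cleavage of a dual-labelled DNA substrate. Conditions: 1 nM E. coli-derived enzyme, 15 nM substrate, 15 min compound preincubation, 5 min reaction, 10 min bead incubation, all at room temperature.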

In test [8] the target is Tumor susceptibility gene 101 protein (Homo sapiens) (UniProt Q99816). Description: qHTS Assay for Iinhibitors of HIV-1 Budding by Blocking the Interaction of PTAP/TSG101: Hit Validation (AID 651600). Further: potency means the concentration at half of the fitted maximal effect; nearly all actives have a fitted effect of over 70% in size. The method in brief:
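Tsg101 binding domain 10 uM + FITC-PTAP peptide 50 nM (final), 10 mM HEPES pH 7.5/0.15 M NaCl/0.01% Tween 20/3 mM EDTA/0.1 mM TCEP; 20 min RT; FP read, FITC filters.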

For test [9], the target named is Phosphoglycerate kinase, glycosomal (Trypanosoma brucei brucei) (UniProt P07378). In words: qHTS for inhibitors of Phosphogylcerate Kinase: Hit Validation Screen (AID 686980). Further: potency means the concentration at half of the fitted maximal effect; nearly all actives have a fitted effect of over 65% in size. Conditions: TbPGK coupled GAPDH assay, Kinase-Glo luminescence. In outline: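 Recombinant glycosomal PGK reaction used 1,3-bisphosphoglycerate generated in-well by GAPDH (100nM final) in 100mM TEA pH 7.6, 5mM MgCl2, 0.01% Tween-20. After 60 minutes at room temperature, ATP was read by Kinase-Glo Plus luminescence end-point.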

Test [10] has as its target DNA polymerase iota (Homo sapiens) (UniProt Q9UNA4). In words: qHTS for Inhibitors of Polymerase Iota: Confirmatory Assay for Cherry-picked Compounds (AID 720496). Further: potency means the concentration at half of the fitted maximal effect. Conditions: Pol iota primer extension, TAMRA/BHQ fluorescence. The method in brief: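 10 nM Pol iota + cpd, 15 min RT; start w/ 50 nM (final) TAMRA reporter/BHQ-2 template primer substrate; ex 525/em 598 nm read at 0 and 10 min kinetic.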

The target in test [11] is Flap endonuclease 1 (Homo sapiens) (UniProt P39748). Description: qHTS Assay for the Inhibitors of FEN1: Confirmatory Assay for Cherry-picked Compounds (AID 720498). Further: potency means the concentration at half of the fitted maximal effect; nearly all actives have a fitted effect of over 60% in size. Conditions: FEN1 flap cleavage, TAMRA/BHQ2 fluorogenic DNA substrate. In outline: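 Human FEN1 (10 nM reagent) was preincubated with compounds for 15 min at room temperature, then 50 nM final double-flap DNA substrate (5'-TAMRA flap, BHQ-2 quencher strand) was added. Fluorescence (ex 525/em 598 nm) was read at 0 and 15 min.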

In test [12] the target is DNA polymerase eta (Homo sapiens) (UniProt Q9Y253). In words: qHTS for Inhibitors of Polymerase Eta: Confirmatory Assay for Cherry-picked Compounds (AID 720502). Further: potency means the concentration at half of the fitted maximal effect. Conditions: Pol eta primer extension, TAMRA/BHQ fluorescence, 10 min. In outline: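 The reaction starts with 50 nM final labeled DNA substrate added to Pol eta (10 nM) that had sat with compound for 15 min. TAMRA emission at 598 nm is read at 0 and 10 min.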
DNA polymerase eta (Homo sapiens), sequence (Q9Y253 whole entry, looked up): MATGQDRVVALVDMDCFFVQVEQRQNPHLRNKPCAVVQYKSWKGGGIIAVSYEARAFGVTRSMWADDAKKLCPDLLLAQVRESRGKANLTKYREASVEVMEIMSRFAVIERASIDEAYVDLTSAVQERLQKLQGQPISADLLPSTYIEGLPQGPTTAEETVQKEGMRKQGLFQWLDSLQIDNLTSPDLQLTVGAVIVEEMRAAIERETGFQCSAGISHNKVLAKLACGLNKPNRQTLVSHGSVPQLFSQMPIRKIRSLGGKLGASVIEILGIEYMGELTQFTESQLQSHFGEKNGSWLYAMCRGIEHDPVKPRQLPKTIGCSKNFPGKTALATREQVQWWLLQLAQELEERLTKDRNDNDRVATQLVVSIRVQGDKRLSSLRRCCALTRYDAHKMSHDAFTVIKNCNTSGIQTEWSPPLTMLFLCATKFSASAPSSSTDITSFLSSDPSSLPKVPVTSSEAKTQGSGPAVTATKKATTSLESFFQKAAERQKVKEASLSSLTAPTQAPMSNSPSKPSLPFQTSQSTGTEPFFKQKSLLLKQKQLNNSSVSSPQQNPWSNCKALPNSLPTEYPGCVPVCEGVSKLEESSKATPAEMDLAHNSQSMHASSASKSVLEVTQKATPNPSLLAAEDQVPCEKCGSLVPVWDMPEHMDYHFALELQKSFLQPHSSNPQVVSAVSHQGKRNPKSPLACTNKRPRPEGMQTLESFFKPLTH

Rap guanine nucleotide exchange factor 4 (Homo sapiens), sequence (Q8WZA2 whole entry, looked up): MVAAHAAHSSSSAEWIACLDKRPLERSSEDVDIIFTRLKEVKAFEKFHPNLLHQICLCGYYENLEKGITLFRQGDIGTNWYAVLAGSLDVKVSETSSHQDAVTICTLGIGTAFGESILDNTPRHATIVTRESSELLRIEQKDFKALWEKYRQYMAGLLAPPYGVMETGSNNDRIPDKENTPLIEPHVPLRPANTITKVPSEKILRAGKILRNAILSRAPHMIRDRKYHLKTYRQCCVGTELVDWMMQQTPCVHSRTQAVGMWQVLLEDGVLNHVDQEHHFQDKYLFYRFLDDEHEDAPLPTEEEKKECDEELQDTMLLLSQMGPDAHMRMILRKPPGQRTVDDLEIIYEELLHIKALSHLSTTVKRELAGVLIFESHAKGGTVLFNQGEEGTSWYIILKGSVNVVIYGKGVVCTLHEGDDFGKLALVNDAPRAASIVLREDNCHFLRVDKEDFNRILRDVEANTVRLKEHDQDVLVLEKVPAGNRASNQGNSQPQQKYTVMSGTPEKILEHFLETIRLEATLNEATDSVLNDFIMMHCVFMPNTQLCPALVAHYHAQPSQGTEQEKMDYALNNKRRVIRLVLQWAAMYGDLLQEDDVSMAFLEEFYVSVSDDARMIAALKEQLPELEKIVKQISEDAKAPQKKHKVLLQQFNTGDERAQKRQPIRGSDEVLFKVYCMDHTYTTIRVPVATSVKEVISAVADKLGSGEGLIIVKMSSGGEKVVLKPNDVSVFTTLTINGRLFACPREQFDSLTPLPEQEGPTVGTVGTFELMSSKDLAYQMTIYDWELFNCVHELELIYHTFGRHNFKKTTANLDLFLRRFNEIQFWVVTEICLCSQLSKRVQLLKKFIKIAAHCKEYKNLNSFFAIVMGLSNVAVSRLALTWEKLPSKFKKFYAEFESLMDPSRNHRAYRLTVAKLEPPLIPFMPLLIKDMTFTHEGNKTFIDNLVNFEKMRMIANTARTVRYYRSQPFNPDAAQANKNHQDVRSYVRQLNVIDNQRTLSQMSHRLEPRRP
Rap guanine nucleotide exchange factor 3 (Homo sapiens), sequence (O95398 whole entry, looked up): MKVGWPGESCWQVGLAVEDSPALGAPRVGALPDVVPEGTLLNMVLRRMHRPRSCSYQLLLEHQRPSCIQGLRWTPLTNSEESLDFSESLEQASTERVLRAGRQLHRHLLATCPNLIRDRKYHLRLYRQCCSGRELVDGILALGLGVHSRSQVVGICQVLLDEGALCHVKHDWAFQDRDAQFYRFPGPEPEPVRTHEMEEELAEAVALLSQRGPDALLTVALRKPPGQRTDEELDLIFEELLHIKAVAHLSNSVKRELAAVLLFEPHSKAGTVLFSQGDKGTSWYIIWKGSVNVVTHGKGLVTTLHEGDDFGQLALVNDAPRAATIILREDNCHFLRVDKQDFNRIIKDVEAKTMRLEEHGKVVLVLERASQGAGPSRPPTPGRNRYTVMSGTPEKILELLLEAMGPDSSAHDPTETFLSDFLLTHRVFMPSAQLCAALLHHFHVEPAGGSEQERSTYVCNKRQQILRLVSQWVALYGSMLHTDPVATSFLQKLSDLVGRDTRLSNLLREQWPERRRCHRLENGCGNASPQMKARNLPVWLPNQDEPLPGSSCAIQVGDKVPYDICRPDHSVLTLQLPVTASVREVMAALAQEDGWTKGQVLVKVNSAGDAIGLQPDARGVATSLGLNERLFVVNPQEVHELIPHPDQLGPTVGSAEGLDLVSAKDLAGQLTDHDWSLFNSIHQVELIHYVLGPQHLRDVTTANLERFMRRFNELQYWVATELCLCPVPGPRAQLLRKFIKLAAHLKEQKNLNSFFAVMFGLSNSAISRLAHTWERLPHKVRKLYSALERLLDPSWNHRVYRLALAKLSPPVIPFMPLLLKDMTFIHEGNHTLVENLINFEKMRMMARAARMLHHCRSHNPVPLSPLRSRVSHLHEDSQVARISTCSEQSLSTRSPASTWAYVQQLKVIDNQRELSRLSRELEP
DNA polymerase iota (Homo sapiens), sequence (Q9UNA4 whole entry, looked up): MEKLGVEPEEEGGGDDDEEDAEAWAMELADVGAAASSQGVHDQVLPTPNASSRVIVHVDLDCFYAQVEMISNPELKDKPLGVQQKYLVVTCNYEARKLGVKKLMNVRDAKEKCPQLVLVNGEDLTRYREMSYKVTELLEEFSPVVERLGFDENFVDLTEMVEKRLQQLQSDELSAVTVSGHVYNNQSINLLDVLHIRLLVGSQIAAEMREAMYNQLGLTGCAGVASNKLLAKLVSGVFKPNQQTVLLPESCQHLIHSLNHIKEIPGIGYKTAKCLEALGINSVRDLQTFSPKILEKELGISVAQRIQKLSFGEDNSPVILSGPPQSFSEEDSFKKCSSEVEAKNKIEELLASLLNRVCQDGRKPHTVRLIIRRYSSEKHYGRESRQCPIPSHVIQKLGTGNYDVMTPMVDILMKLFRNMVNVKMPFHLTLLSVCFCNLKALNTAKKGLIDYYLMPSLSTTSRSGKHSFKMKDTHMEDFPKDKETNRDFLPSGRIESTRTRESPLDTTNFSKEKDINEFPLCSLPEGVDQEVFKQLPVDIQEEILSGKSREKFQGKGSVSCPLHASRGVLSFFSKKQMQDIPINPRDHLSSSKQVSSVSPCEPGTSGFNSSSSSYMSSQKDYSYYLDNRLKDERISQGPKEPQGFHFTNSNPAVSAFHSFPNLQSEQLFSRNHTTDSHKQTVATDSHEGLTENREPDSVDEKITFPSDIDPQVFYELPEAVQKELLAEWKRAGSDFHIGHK
Tyrosyl-DNA phosphodiesterase 1 (Homo sapiens), sequence (Q9NUW8 whole entry, looked up): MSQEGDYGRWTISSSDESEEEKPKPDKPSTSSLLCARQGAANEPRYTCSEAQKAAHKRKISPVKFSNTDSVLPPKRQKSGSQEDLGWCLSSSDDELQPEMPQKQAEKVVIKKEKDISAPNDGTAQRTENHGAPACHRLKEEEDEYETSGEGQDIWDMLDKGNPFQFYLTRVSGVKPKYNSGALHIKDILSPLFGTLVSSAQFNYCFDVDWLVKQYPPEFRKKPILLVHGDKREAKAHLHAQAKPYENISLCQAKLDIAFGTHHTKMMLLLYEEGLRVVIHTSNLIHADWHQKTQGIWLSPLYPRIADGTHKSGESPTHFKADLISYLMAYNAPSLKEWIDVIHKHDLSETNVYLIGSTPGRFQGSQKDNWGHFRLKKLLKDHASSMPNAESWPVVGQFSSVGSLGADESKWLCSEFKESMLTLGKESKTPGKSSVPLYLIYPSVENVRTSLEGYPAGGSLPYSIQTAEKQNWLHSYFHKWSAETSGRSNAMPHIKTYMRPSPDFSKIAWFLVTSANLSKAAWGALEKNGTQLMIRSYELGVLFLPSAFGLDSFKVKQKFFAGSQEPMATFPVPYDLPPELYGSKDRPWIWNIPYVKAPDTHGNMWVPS
Flap endonuclease 1 (Homo sapiens), sequence (P39748 whole entry, looked up): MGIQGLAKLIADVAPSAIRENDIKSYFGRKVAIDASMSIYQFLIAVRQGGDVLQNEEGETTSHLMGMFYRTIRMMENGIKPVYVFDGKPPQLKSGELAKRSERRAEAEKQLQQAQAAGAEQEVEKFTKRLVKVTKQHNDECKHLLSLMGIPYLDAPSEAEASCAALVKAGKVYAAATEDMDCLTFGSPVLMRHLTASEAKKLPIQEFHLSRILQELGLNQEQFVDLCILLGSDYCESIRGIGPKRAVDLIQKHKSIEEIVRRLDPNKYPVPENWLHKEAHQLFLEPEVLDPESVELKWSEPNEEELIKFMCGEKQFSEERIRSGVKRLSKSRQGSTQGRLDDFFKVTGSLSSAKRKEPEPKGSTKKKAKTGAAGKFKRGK
Tumor susceptibility gene 101 protein (Homo sapiens), sequence (Q99816 whole entry, looked up, the tested form may be a part): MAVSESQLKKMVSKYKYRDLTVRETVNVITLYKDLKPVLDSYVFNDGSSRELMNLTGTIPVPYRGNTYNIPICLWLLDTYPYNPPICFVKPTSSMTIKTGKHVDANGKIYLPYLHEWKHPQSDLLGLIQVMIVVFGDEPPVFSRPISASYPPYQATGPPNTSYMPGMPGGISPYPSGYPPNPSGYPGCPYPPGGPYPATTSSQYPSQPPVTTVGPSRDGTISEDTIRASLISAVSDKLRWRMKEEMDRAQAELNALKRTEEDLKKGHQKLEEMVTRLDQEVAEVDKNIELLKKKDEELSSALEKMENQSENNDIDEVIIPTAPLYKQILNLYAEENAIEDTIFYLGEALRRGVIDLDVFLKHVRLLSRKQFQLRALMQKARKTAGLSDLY

For the compound `CCOC(=O)Cn1nc(C)c(NC(=O)COc2ccccc2[N+](=O)[O-])c1C`, the Potency entry in test [1] is “inactive”. For the same compound, the activation in test [2] is 1.83% [at 17.1 µM, percent relative to cAMP agonist control]; in test [4] it was 2.17% [at 30.8 µM]. For the same compound, the activity change, negative = inhibition in test [3] is -12.5% [at 30.8 µM].

In the case of `CCCCc1ccc(NC(=O)CN2C(=O)C3CCCCC3C2=O)cc1` (stereo not given), the Potency entry in [1], in [2], in [3] and in [4] was “inactive” throughout.

As for `Nc1ccc2nc3c(=O)[nH]c(=S)[nH]c3nc2c1`, the result in [5] and in test [6] was inactive. The Potency in test [7] is 39.8 µM (active); in test [8] it was 18.3 µM (active); in test [9], 16.3 µM (active); in test [10] it was 33.6 µM (active); in [11], 67.5 µM (active); in test [12] it was 19 µM (active). Also, the values for the Potency in test [1], in test [2] and in test [4] were 79.4 µM (active), 100 µM (active) and 44.7 µM (active), respectively. Besides, in [3], the Potency result is “inactive”.

For `CCOC(=O)[C@H](C)N1[C@H](C)[C@H](c2ccccc2)Oc2ccc(Cl)cc2S1(=O)=O`, the Potency result in test [1] was “inactive”. Also, the activation in test [2] is 3.08% [at 17.1 µM, percent relative to cAMP agonist control]; in test [4] it was 25.5% [at 30.8 µM]. Besides, the activity change, negative = inhibition in test [3] was 6.25% [at 30.8 µM].

With `CCOC(=O)c1c(NC(=O)c2ccc(S(=O)(=O)N(C)CC3CCCO3)cc2)sc2c1CCN(C)C2` (stereo not given), the Potency entry in test [1], in [2], in test [3] and in [4] was “inactive” throughout.

Regarding `CN(C)c1cc(Cl)c2nonc2c1N`, the Potency entry in test [1], in test [2], in test [3] and in test [4] was “inactive” each time.

Consider `O=[N+]([O-])c1ccc(C=NNc2ccc(S(=O)(=O)O)cc2)cc1`, for which the Potency result in test [1] was “inactive”. The activation in [2] is -6.29% [at 17.1 µM, percent relative to cAMP agonist control]; in test [4], 6.23% [at 30.8 µM]. Besides, in test [3], the activity change, negative = inhibition was -18.7% [at 30.8 µM].

Take `Cc1cc2c(N)cccc2nn1`: the Potency entry in [1], in test [2], in [3] and in [4] was “inactive” in each case.

On to `COc1cc(/C=C/[N+](=O)[O-])ccc1OCc1cccc(C(=O)O)c1`, for which the Potency in test [7] is 79.4 µM (active). Also, the Potency entry in test [1], in test [2], in [3] and in test [4] was “inactive” in each case.

For the compound `Cc1ccc2nc(-c3cccc(Br)c3)c(Cc3ccccn3)n2c1`, the Potency result in test [1], in test [2], in [3] and in [4] was “inactive” throughout.

Take `COc1ccc(-c2nn(-c3ccccc3)cc2/C=C2/SC(=S)N(CCCC(=O)O)C2=O)c(C)c1`: the results for the Potency in [10] and in test [11] were 75.2 µM (active) and 47.8 µM (active), respectively. Besides, the Potency entry in [1], in test [2], in [3] and in test [4] was “inactive” each time.

With `O=C(NCCc1ccccc1)c1cccc(NC(=O)c2ccccc2)c1`, the Potency result in [1], in test [2], in test [3] and in test [4] was “inactive” throughout.

As for `CCOC(=O)C1=C(N)Oc2ccc3ccccc3c2C1c1ccc(O)cc1` (stereo not given), the Potency result in test [1], in [2], in test [3] and in [4] was “inactive” in each case.

For the compound `COc1cc2c(c(OC)c1OC)C(c1ccccc1C)CC(=O)O2` (stereo not given), the Potency result in test [1], in [2], in test [3] and in test [4] was “inactive” each time.

Regarding `COc1ccc(CCC(=O)N(C)CC(=O)Nc2ccc(Cl)c(C(F)(F)F)c2)cc1`, the Potency entry in [1], in test [2] and in test [4] was “inactive” each time.

The values above are taken from PubChem BioAssay (NCATS).
